In PubChem BioAssay (EPA / NIEHS):
Active and inactive are the calls of the source. Rule for the calls: active = hit-call score of the fitted dose curve at least 0.9, where 1 is the maximum; inactive = score below 0.9.

Columns and labels:
Details in all cases: mRNA level, 48 h; actives raise or lower the signal
[1] = read-out: Cytochrome P450 2C19 (Homo sapiens) (UniProt P33261); assay: LTEA_HepaRG_CYP2C19: Life Technologies and Expression Analysis (LTEA) Assay for CYP2C19 using HepaRG (AID 2283482)
Summary of the method: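 CYP2C19 transcript levels by qRT-PCR, normalized to three housekeeping genes, in HepaRG cells after 48 h chemical exposure. Eight-point half-log series topping at 100 uM, 0.5% DMSO vehicle. Increases and decreases both fitted against DMSO.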

[2] = read-out: CYP2C8 (gene 1558); assay: LTEA_HepaRG_CYP2C8: Life Technologies and Expression Analysis (LTEA) Assay for CYP2C8 using HepaRG (AID 2283483)
Summary of the method: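 CYP2C8 mRNA induction or loss, by qRT-PCR normalized to ACTB/GAPDH/POLR2A, is read in HepaRG cells after 48 h treatment. Concentrations run from 100 uM down in half-log dilutions, with 0.5% DMSO as vehicle and baseline.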

[3] = read-out: CYP2C9 (gene 1559); assay: LTEA_HepaRG_CYP2C9: Life Technologies and Expression Analysis (LTEA) Assay for CYP2C9 using HepaRG (AID 2283484)
Summary of the method: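 Cells plated 48 h, switched to serum-free induction medium, then treated in duplicate for 48 h at eight concentrations (max 100 uM, 0.5% DMSO). RNA then analysed by qRT-PCR for CYP2C9; curves fitted in both directions relative to DMSO.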

[4] = read-out: CYP2E1 (gene 1571); assay: LTEA_HepaRG_CYP2E1: Life Technologies and Expression Analysis (LTEA) Assay for CYP2E1 using HepaRG (AID 2283485)
Summary of the method: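 HepaRG cells, plated 48 h, then exposed 48 h in serum-free induction medium to eight half-log concentrations from 100 uM in 0.5% DMSO, duplicate. CYP2E1 mRNA by qRT-PCR, normalized to ACTB/GAPDH/POLR2A; bidirectional fit versus DMSO.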

[5] = read-out: CYP4A11 (gene 1579); assay: LTEA_HepaRG_CYP4A11: Life Technologies and Expression Analysis (LTEA) Assay for CYP4A11 using HepaRG (AID 2283486)
Summary of the method: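 Readout is CYP4A11 transcript level by qRT-PCR, normalized to three housekeeping genes and fitted bidirectionally against 0.5% DMSO. Human HepaRG cells were treated 48 h, in duplicate, with an 8-point half-log series topping at 100 uM.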

[6] = read-out: Cytochrome P450 3A4 (Homo sapiens) (UniProt P08684); assay: LTEA_HepaRG_CYP3A4: Life Technologies and Expression Analysis (LTEA) Assay for CYP3A4 using HepaRG (AID 2283487)
Summary of the method: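 CYP3A4 transcript measured by TaqMan qRT-PCR and normalized to three housekeeping genes after 48 h chemical exposure of human HepaRG cells. Top concentration 100 uM, half-log steps, 0.5% DMSO vehicle; gain or loss fitted against DMSO baseline.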

[7] = read-out: DNA damage-inducible transcript 3 (DDIT3), DDIT3 (gene 1649); assay: LTEA_HepaRG_DDIT3: Life Technologies and Expression Analysis (LTEA) Assay for DNA damage-inducible transcript 3 (DDIT3) using HepaRG (AID 2283488)
Summary of the method: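 HepaRG cells, 48 h after plating, exposed 48 h in serum-free induction medium to 8 half-log concentrations up to 100 uM in 0.5% DMSO, in duplicate. DDIT3 mRNA measured by TaqMan qRT-PCR, normalized to ACTB, GAPDH and POLR2A. Fitted bidirectionally against DMSO.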

[8] = read-out: Pro-epidermal growth factor (Homo sapiens) (UniProt P01133); assay: LTEA_HepaRG_EGF: Life Technologies and Expression Analysis (LTEA) Assay for Epidermal growth factor (EGF) using HepaRG (AID 2283489)
Summary of the method: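 EGF transcript measured by Fluidigm TaqMan qRT-PCR with three housekeeping genes for normalization, 48 h after dosing HepaRG cultures in duplicate (top 100 uM, half-log steps, 0.5% DMSO vehicle). Gain or loss relative to DMSO fitted.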

[9] = read-out: Early growth response protein 1 (EGR1) transcription factor, EGR1 (gene 1958); assay: LTEA_HepaRG_EGR1: Life Technologies and Expression Analysis (LTEA) Assay for Early growth response protein 1 (EGR1) transcription factor using HepaRG (AID 2283490)
Summary of the method: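 Read-out is EGR1 mRNA level by qRT-PCR, normalized to three housekeeping genes and analysed for gain or loss of signal against 0.5% DMSO. Source cells: human HepaRG, treated 48 h at up to 100 uM in half-log dilutions.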

[10] = read-out: Ezrin (EZR), EZR (gene 7430); assay: LTEA_HepaRG_EZR: Life Technologies and Expression Analysis (LTEA) Assay for Ezrin (EZR) using HepaRG (AID 2283491)
Summary of the method: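 HepaRG, 48 h chemical exposure, 8-pt half-log series from 100 uM, 0.5% DMSO vehicle, duplicates. Read-out: EZR mRNA by TaqMan qRT-PCR (Fluidigm array), housekeeping-normalized; bidirectional curve fit vs DMSO baseline.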

Measured: AC50

Sequence of Cytochrome P450 2C19 (Homo sapiens) (P33261 whole entry, looked up): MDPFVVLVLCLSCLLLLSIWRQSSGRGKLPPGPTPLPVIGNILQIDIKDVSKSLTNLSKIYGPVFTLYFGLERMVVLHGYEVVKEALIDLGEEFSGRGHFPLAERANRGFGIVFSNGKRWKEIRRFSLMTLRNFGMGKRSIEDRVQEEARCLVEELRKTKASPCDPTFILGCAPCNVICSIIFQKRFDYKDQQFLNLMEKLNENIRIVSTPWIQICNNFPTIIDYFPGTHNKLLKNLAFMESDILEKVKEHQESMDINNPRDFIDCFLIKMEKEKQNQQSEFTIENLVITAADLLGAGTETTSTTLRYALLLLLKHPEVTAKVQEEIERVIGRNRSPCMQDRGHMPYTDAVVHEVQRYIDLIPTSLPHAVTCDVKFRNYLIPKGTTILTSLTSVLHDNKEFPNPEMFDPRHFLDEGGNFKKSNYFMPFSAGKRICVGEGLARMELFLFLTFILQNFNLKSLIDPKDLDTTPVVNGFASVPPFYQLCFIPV
Sequence of Cytochrome P450 3A4 (Homo sapiens) (P08684 whole entry, looked up): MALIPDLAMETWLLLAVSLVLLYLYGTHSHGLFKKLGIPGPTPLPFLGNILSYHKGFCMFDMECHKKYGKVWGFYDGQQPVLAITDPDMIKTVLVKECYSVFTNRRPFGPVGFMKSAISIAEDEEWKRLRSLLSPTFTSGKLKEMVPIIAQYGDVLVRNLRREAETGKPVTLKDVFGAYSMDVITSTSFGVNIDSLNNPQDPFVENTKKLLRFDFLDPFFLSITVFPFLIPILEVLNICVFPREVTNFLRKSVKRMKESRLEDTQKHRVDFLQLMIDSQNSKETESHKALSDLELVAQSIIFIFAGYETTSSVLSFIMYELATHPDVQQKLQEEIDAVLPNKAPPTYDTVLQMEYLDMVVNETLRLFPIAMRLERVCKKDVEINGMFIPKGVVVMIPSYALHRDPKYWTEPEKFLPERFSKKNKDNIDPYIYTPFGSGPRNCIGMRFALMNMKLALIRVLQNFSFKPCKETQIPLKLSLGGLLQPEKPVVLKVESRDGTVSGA

Cc1ccc2oc(CN(Cc3ccccc3)C(=O)Nc3c(F)cc(F)cc3F)c(-c3ccc(Cl)cc3)c2c1
active: [3] 12.4 µM | [4] 28.4 µM | [5] 34.8 µM | [6] 5.39 µM | [7] 64.3 µM
inactive: all other assays above

c1ccc2ccccc2c1
not listed: [6]
inactive: all other assays above

CCCCCCCCCCCCO
not listed: [3]
inactive: all other assays above

Oc1ccccc1
not listed: [3]
inactive: all other assays above

NC(=O)c1nc(-c2cccc(-c3cc(F)ccc3OCC(F)(F)C(F)(F)F)c2)n[nH]1
inactive: [1] | [2] | [8] | [10]
active: [4] 16.9 µM | [5] 12.3 µM | [6] 81.1 µM | [7] 78.1 µM | [9] 84.4 µM

CC(=O)N1CCN(c2ccc(OC[C@H]3CO[C@](Cn4ccnc4)(c4ccc(Cl)cc4Cl)O3)cc2)CC1
active: [2] 22.9 µM | [4] 12.9 µM | [5] 12.4 µM | [7] 12.9 µM | [9] 38.4 µM
inactive: [10]

CC(C)(C)c1csc(-c2cc3cc(OCc4ccccc4CC(=O)O)ccc3o2)n1
inactive: [8]
active: [1] 33.5 µM | [2] 25.5 µM | [4] 16.8 µM | [5] 23.2 µM | [6] 76.1 µM | [7] 22.7 µM | [9] 89.5 µM | [10] 82.3 µM

Cc1ccc(C(C)C)cc1
not listed: [3]
inactive: all other assays above

Cc1cn([C@H]2C[C@H](N=[N+]=[N-])[C@@H](CO)O2)c(=O)[nH]c1=O
not listed: [3]
inactive: all other assays above

Oc1ccc2ccccc2c1
not listed: [3]
inactive: all other assays above

CC/C(=C(/CC)c1ccc(O)cc1)c1ccc(O)cc1
active: [4] 82.1 µM | [5] 83.4 µM | [7] 67.6 µM | [9] 77.4 µM
inactive: [2] | [8] | [10]

O=CCCCC=O
not listed: [3]
inactive: all other assays above

CC(C)(O)c1ccc(CNC(=O)c2cccnc2Oc2ccc3nonc3c2)cc1
active: [1] 12.1 µM | [2] 13 µM | [4] 34.2 µM | [6] 8.42 µM
not listed: [3]
inactive: all other assays above

CCCCCCCCCCCC[N+](C)(C)C
active: [1] 93.6 µM | [2] 78.4 µM | [4] 94.1 µM | [5] 76.2 µM | [6] 58.6 µM | [7] 78.1 µM | [9] 83.9 µM | [10] 83.7 µM
inactive: [8]

c1ccc2n[nH]nc2c1
not listed: [3]
inactive: all other assays above

C[C@]12CC[C@@H]3c4ccc(O)cc4CC[C@H]3[C@@H]1CCC2=O
active: [7] 64.5 µM | [8] 22.4 µM
inactive: [10]

Cc1cccc2ccccc12
not listed: [3]
inactive: all other assays above

CCN(Cc1cccc(S(=O)(=O)O)c1)c1ccc(C(=C2C=CC(=[N+](CC)Cc3cccc(S(=O)(=O)O)c3)C=C2)c2ccccc2S(=O)(=O)[O-])cc1
not listed: [3]
inactive: all other assays above

O=C(Nc1ccc(Cl)cc1)Nc1ccc(Cl)c(Cl)c1
active: [1] 22.6 µM | [2] 87.1 µM | [4] 15.8 µM | [5] 28.7 µM | [7] 26.6 µM | [8] 50 µM | [9] 12.6 µM
inactive: [10]

CCO[Si](CCCNC(N)=O)(OCC)OCC
not listed: [3]
inactive: all other assays above

CN1C(=O)CC[C@H]1c1cccnc1
not listed: [3]
inactive: all other assays above

CO[C@H]1/C=C/O[C@@]2(C)Oc3c(C)c(O)c4c(O)c(c(/C=N/N5CCN(C)CC5)c(O)c4c3C2=O)NC(=O)/C(C)=C\C=C\[C@H](C)[C@H](O)[C@@H](C)[C@@H](O)[C@@H](C)[C@H](OC(C)=O)[C@@H]1C
inactive: [7] | [8] | [9] | [10]
active: [1] 0.427 µM | [2] 0.232 µM | [4] 1.06 µM | [5] 0.593 µM

CCOC(=O)O[C@H](C)OC(=O)c1ccc2c(c1)cc(C(=O)NC1CCN(C(C)C)CC1)n2Cc1cc(-c2ccc(Cl)s2)on1
active: [5] 47.2 µM
not listed: [3]
inactive: all other assays above

CN(C[C@@H](CC[N+]12CCC(C3CCCCC3)(CC1)CC2)c1ccc(Cl)c(Cl)c1)C(=O)c1cc(C(F)(F)F)cc(C(F)(F)F)c1
inactive: [8] | [10]
active: [1] 29.9 µM | [2] 25.4 µM | [4] 13.7 µM | [5] 21.1 µM | [6] 30.9 µM | [7] 12.1 µM | [9] 54.4 µM

Clc1ccccc1C(c1ccccc1)(c1ccccc1)n1ccnc1
active: [1] 27.4 µM | [2] 23.9 µM | [4] 11.3 µM | [5] 15.8 µM | [7] 86.5 µM | [8] 15.8 µM | [9] 71.5 µM
inactive: [10]

CC(C)(c1cc(Br)c(O)c(Br)c1)c1cc(Br)c(O)c(Br)c1
active: [4] 85.6 µM | [9] 76.1 µM
not listed: [3]
inactive: all other assays above

COc1cccc([C@H](O)C2CCN(CCc3ccc(F)cc3)CC2)c1OC
active: [1] 50 µM | [4] 16.7 µM | [6] 50 µM | [7] 70.5 µM
not listed: [3]
inactive: all other assays above

CCN(Cc1cccnc1)C(=O)c1cccc(Cl)c1[C@]1(C)C(=O)N(Cc2ccc(OC)cc2OC)c2ccc(Cl)cc21
active: [1] 26.1 µM | [2] 25.8 µM | [4] 16.1 µM | [5] 16.7 µM | [6] 25.9 µM | [7] 11.5 µM | [8] 15.5 µM
inactive: [9] | [10]

CN(C)c1ccc(C(=C2C=CC(=[N+](C)C)C=C2)c2ccc(N(C)C)cc2)cc1
active: [1] 5.94 µM | [2] 3.61 µM | [4] 2.31 µM | [5] 3.37 µM | [7] 1.38 µM | [8] 88.8 µM | [9] 67.6 µM | [10] 32 µM

CCCCCc1ccc(N)cc1
active: [2] 18.7 µM
not listed: [3]
inactive: all other assays above

O=c1[nH]sc2ccccc12
not listed: [3]
inactive: all other assays above

O=c1c(-c2ccc(O)cc2)coc2cc(O)cc(O)c12
not listed: [3]
inactive: all other assays above

COCC(C)OCC(C)OCC(C)O (stereo unspecified)
active: [4] 50 µM
not listed: [3]
inactive: all other assays above

COc1ccc2cc(S(=O)(=O)N[C@H](CC(=O)N[C@H](Cc3ccc(CN4[C@H](C)CCC[C@@H]4C)cc3)C(=O)N(C)C(C)C)c3ccc4c(c3)OCO4)ccc2c1
inactive: [2] | [8] | [10]
active: [1] 23.7 µM | [4] 29.7 µM | [5] 20.7 µM | [6] 24 µM | [7] 20.4 µM | [9] 33.3 µM

NCc1cccc(C2CCN(C(=O)c3ccc(C#Cc4ccccc4F)o3)CC2)c1
inactive: [8] | [9] | [10]
active: [1] 89.3 µM | [2] 94 µM | [4] 79.3 µM | [5] 82.4 µM | [6] 75.2 µM | [7] 75.4 µM

CCCCCCCC[Si](OCC)(OCC)OCC
not listed: [3]
inactive: all other assays above

CCCCCCCCCC(=O)O
not listed: [3]
inactive: all other assays above

CCCC(=O)OCCC(C)C
not listed: [3]
inactive: all other assays above

O=C1O[C@H]([C@@H](O)CO)C(O)=C1O
not listed: [3]
inactive: all other assays above

COc1cc(C(=O)NC2CCN(C)CC2)ccc1Nc1ncc2c(n1)N(C1CCCC1)CC(F)(F)C(=O)N2C
active: [1] 4.65 µM | [4] 22.9 µM | [5] 3.34 µM | [7] 83 µM | [9] 9.31 µM | [10] 28.7 µM
inactive: [2] | [6] | [8]
